Screens from PubChem BioAssay.
CD40 NFkB inh: CD40 pathway inhibition in BL2 cells; inhibition, % at 10 µM; 83,000 tested, 0.94% active; BL2 NF-kB luciferase reporter, CD40L-induced, 4 h;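 active = mean inhibition of at least 50% with a set share of replicates also reaching that level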;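 note: 0% = neutral control wells and 100% = IKK inhibitor VII at 50 µM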
Active calls of the source: *; ! = repeats disagree; [ ] = another dose, or the depositor's remark. The entries come from a sample that favours hits as a whole.

SMILES	CD40 NFkB inh
Cc1ccc2nc(N(CCCN(C)C)C(=O)CS(=O)(=O)c3ccccc3)sc2c1	2
COCCCNc1ccn2nc(-c3ccccc3)cc2n1	60*
Fc1ccc(NC2=NCCCCC2)cc1	8
Cc1cc(NCCCn2ccnc2)n2ncc(-c3ccccc3)c2n1	88*
Cc1ccc(-c2nnc(NC(=O)c3ccc([N+](=O)[O-])o3)o2)c(C)c1	-4
O=c1onc(-c2ccccc2)c2ccccc12	-12
COc1cc(N(C)C)c(NC(C)=O)cc1C(=O)O	15
C[C@@H]1CN([C@@H](C)CO)C(=O)c2cc(NC(=O)Nc3ccc(F)cc3)ccc2O[C@@H]1CN(C)S(=O)(=O)c1ccc(Cl)cc1	14
Oc1ccc(CN2CCC(Cc3ccccc3)CC2)c2cccnc12	25
c1ccc(-c2nc(NCc3ccco3)c3ccccc3n2)nc1	53*
CCCC(CC)Sc1nc2c([nH]1)c(=S)n(C)c(=O)n2C (centres undefined)	-45
COC(=O)c1c(C(=O)OC)c2cccc3cc(-c4ccccc4)c4ccc1c4n32	10
Cc1ccc(S(=O)(=O)N2C[C@@H]3N[C@H](C2)C3c2ccc(-c3cccc(C#N)c3)cc2)cc1 (some centres undefined)	21[25 µM]
Cc1ccc(/C=N/NC(=O)Nc2ccccc2)o1	-59
N#CC(C#N)=C(N)/C(C#N)=C/c1cc(O)c(O)c(O)c1	-18[25 µM]
N#CC1(NC(=O)COC(=O)c2cc([N+](=O)[O-])ccc2N2CCCC2)CCCCC1	44*
CC1CCCN(C(=O)COC(=O)C2CCN(S(=O)(=O)c3c(Cl)cccc3Cl)CC2)C1 (centres undefined)	8
COc1ccc(/C=C/C(=O)N2CCNC(=O)C2)c(OC)c1	-8
CN1CCCC1(C)C(=O)NCc1ccc(F)cc1Cl (centres undefined)	9
CCSc1nc2c([nH]1)c(=O)n(C)c(=S)n2C	0
Cc1cc(=O)n(CC(=O)O)c2ccccc12	3
CCOC(=O)c1sc2ccccc2c1OC(=O)c1ccccc1OC	64*
CO[C@H]1CC[C@H]2CCOc3c(C#N)cccc3C(=O)N(C)C[C@H](OC)[C@H](C)C(=O)N(C)C[C@@H]1O2	-25[25 µM]
NC(=O)c1nccc2ccccc12	-9
O=C(NC1=NCCS1)c1cc2ccccc2o1	63*
SMILES	CD40 NFkB inh
CC(OC(=O)CSc1ccc([N+](=O)[O-])cc1)C(=O)NCc1ccccc1 (centres undefined)	-1
Cc1ccc(S(=O)(=O)Nc2nc(C)c(C(=O)Nc3ccccc3)s2)cc1	5
N#Cc1ccc(-c2ccc3c(c2)[C@@H]2[C@@H](CCN2C(=O)C2CC2)[C@H](CO)N3)cc1	2
Cc1ccc2c([N+](=O)[O-])cccc2n1	4
O=C(CN1C(=O)c2ccccc2S1(=O)=O)Nc1ncccn1	7
O=C(NCc1ccc2c(c1)OCO2)c1cccc(N2CCCC2=O)c1	0
O=C(Nc1ccc(C(=O)NN2C(=O)c3ccccc3C2=O)cc1)c1ccccc1	5
O=C(COC(=O)c1cccs1)c1ccc2ccccc2c1	-83
COc1ccc(CN2CCCCC2C(=O)Nc2ccc(OC)c(OC)c2)cc1OC (centres undefined)	3
C[C@@H]1CN([C@H](C)CO)S(=O)(=O)c2ccc(-c3ccncc3)cc2O[C@@H]1CN(C)S(C)(=O)=O	2[25 µM]
CCc1cccc2sc(N(CCCN3CCOCC3)C(=O)CS(=O)(=O)c3ccccc3)nc12	-1
O=C(Nc1ccccc1F)N1C[C@@H]2N[C@H](C1)C2c1ccc(/C=C/c2ccccc2)cc1 (some centres undefined)	53*
O=C(c1ccc(Oc2ccc([N+](=O)[O-])cc2Cl)cc1)N1CCCC1	7
O=C(Nn1cnnc1)c1cc2c(s1)CCCC2	-1
O=C(Nc1ccccn1)c1ccc2nc(-c3ccccc3)c(-c3ccccc3)nc2c1	-3
COc1ccc(CC(=O)OCCN(C)C)cc1	-1
CCOC(=O)c1ccc(NC(=O)N2CCN(C3CCCCC3)CC2)cc1	9
Nc1nc2ccccc2n1/N=C/c1ccc2c(c1)OCO2	-83
COc1ccc2c3c([nH]c2c1)[C@H](CO)N(C(=O)Nc1ccc(F)cc1)CC31CN(Cc2cc(F)ccc2F)C1	56*[25 µM]
O=C(NCCc1ccc2c(c1)OCCO2)c1cccc(S(=O)(=O)N2CCCC2)c1	43*
C[C@@H]1CN([C@H](C)CO)C(=O)c2cc(NC(=O)Nc3cccc4ccccc34)ccc2O[C@@H](C)CCCCO[C@H]1CN(C)Cc1ccc(C(F)(F)F)cc1	49*[25 µM]
O=C(Nc1ccccc1)c1cccc(N2CCCC2=O)c1	-43
COc1nnc(-c2ccc(C)c(S(=O)(=O)NCC3CCCO3)c2)c2ccccc12 (centres undefined)	0
